Measurements: PubChem BioAssay AID602477 (National Center for Advancing Translational Sciences (NCATS), 2012)
Results filed as inconclusive are left out. Active and inactive are the calls of the source. Calls follow the shape of the dose curve; as a rule, active = well fitted activation curve with a large enough effect; inconclusive = small, poorly fitted or top-dose-only effect; inactive = no such curve, though single readings can be large or run the other way.

assay: FLuc inhibitory activity for the follow-up compounds in a cell-based assay to assess the activity of miR-21; conditions: HeLa miR-21-FLuc reporter, luciferase luminescence, 48 h; series mostly up to 38.3 µM; activity change, positive = activation: at the top concentration
Excerpt: NCGC Assay Overview: Firefly (Photinus pyralis) luciferase is one of the most commonly used transcriptional reporters. It is considered one of the more dynamically responsive reporters - that is, responsive to changes in reporter transcription - as it requires no post-translational modifications and is enzymatically active directly after protein synthesis (Wood, 1998). With no endogenous expression in mammalian cells and without the requirement of external excitation, it offers very little background signal, thus generally providing excellent signal to background for most assays. Previous profiling work to determine the prevalence of compounds that affect FLuc enzymatic activity (PubChem AID 411) identified that ~3% of the MLSMR library (then at ~72K) inhibited FLuc (Auld et al., 2008). […] Of the compounds identified in this profile that inhibited FLuc, 151 compounds were selected for further analysis, in an effort to better understand their mode of inhibiting FLuc. The assay described here was to determine the activity of the compounds in a cell-based firefly luciferase reporter gene assay originally designed to identify antagonists of miR-21. Compounds that inhibit miR-21 or compounds that stabilize FLuc intracellularly are identified as active compounds in the assay.
NCGC Assay Protocol Summary: Reagents: In-house detection reagent: 300mM Tris-HCl, 300mM Trizma base, 300mM MgCl, 1% Triton-X100, 5mM DTT, 500uM Coenzyme A trilithium salt (Sigma #C3019),450uM ATP (Sigma #A7699), 1mM D-luciferin sodium salt monohydrate (Biosynth #L8240) HeLa cells stably expressing firefly luciferase (FLuc) under the control of a CMV promoter (upstream) and a miR-21 binding sequence directly downstream of the gene. These cells endogenously express miR-21. Control compounds used were two known firefly luciferase inhibitors (3-(5-(3-chlorophenyl)-1,2,4-oxadiazol-3-yl)benzoic acid and 5-(2-fluorophenyl)-3-phenyl-1,2,4-oxadiazole), and DMSO. Assay Summary: 6uL of HeLa miR-21-FLuc cells in assay buffer (DMEM, Invitrogen #21063-029; 10% FBS, HyClone #SH30071.03) were dispensed at 2000cells/well (3.3 x 10^5 cells/mL) into Greiner solid-white TC-treated 1536-well plates using a Multidrop Combi (Thermo Fisher Scientific). Plates were incubated for one hour at 37 degree Celsius, 95% humidity, 5% CO2. These assay plates were then treated with 23nL of compound or DMSO using a Kalypsys pin tool, which allows for delivery of a 12-point titration of each compound to the assay plate, with a final compound concentration ranging from approximately ~38uM to 0.2nM. Assay plates were then incubated for 48 hours. After incubation, plates were allowed to come to RT for one hour prior to delivery of 3uL of 3X luciferase detection reagent. After a 15 minute incubation to allow for cell lysis, luciferase activity was measured using a ViewLux CCD imager (PerkinElmer), with an average exposure time of 2-12 seconds.

Structure (SMILES) | Potency | activity change, positive = activation
CC(C)Oc1ccc(C(=O)Nc2ccc(-c3nc4ccccc4s3)cc2)cc1 | 1130 nM (active) | –
O=S(=O)(c1ccc(-c2nc3ccccc3s2)cc1)N1CCCC1 | 2000 nM (active) | –
O=C(Nc1ccccc1C(=O)O)c1cccc(S(=O)(=O)Nc2ccc(Br)cc2)c1 | – | 9.47% (inactive)
Cc1ccc(S(=O)(=O)N2CCOCC2)cc1C(=O)Nc1ccccc1C(=O)O | – | -39.9% (inactive)
CC(C)C(=O)Nc1cccc(C(=O)Nc2ccccc2C(=O)O)c1 | – | 31.7% (inactive)
O=C(Cc1ccccc1)Nc1ccccc1C(=O)Nc1ccc(C(=O)O)cc1 | – | 11.6% (inactive)
O=C(Nc1ccc(Cl)cc1-c1nc2ccccc2s1)c1ccco1 | 20000 nM (active) | –
O=C(Nc1ccccc1C(=O)O)c1cccc(NC(=O)c2ccc(Br)o2)c1 | – | 10.8% (inactive)
CC(C)(C)C(=O)Nc1ccc(-c2nc3ccccc3s2)cc1 | – | -76.5% (inactive)
O=C(O)c1cccc(NC(=O)c2cccc(S(=O)(=O)N3CCCCC3)c2)c1 | 14200 nM (active) | –
COc1ccc2nc(NC(=O)Cc3cccs3)sc2c1 | 2830 nM (active) | –
O=C(Nc1ccccc1C(=O)O)c1cccc(NC(=O)c2ccccc2Br)c1 | – | 18.7% (inactive)
Cc1ccc(S(=O)(=O)N2CCN(C(=O)c3ccccc3-c3nc4ccccc4s3)CC2)c(C)c1 | 20000 nM (active) | –
COc1ccc2nc(NC(=O)c3cccc(S(=O)(=O)N4CCOCC4)c3)sc2c1 | 7110 nM (active) | –
O=C(O)c1cccc(NC(=O)c2cccc(S(=O)(=O)N3CCc4ccccc4C3)c2)c1 | – | 20.6% (inactive)
Cc1ccc(C(=O)Nc2ccc(C(=O)O)cc2)cc1S(=O)(=O)NCc1ccccc1 | – | 11.9% (inactive)
CC(C)c1ccc(C(=O)Nc2ccc(-c3nc4ccccc4s3)c(Cl)c2)cc1 | 7980 nM (active) | –
Cc1ccc(C(=O)O/N=C(\N)c2ccccn2)cc1 | 200 nM (active) | –
COc1ccc(CC(=O)Nc2cccc(C(=O)Nc3ccccc3C(=O)O)c2)cc1OC | 5040 nM (active) | –
Cc1c(NC(=O)C(C)(C)C)cccc1-c1nc2ccccc2s1 | 10000 nM (active) | –

Structure (SMILES) | Potency | activity change, positive = activation
COc1ccc(-c2nc3ccccc3s2)cc1O | 1790 nM (active) | –
CCOc1ccc2nc(NC(=O)c3cccnc3)sc2c1 | 1130 nM (active) | –
Nc1ccc2nc(-c3ccc(O)cc3)sc2c1 | 400 nM (active) | –
CN=c1scc(-c2ccccc2F)n1/N=C/c1ccc[nH]1 | – | -64.3% (inactive)
Cc1c(NC(=O)c2cccs2)cccc1-c1nc2ccccc2s1 | 20000 nM (active) | –
Cc1ccc(C(=O)Nc2ccc(C(=O)O)cc2)cc1S(=O)(=O)Nc1ccccc1 | – | 20.5% (inactive)
CCOc1ccc2nc(NC(=O)c3ccccn3)sc2c1 | 56.5 nM (active) | –
Cc1ccc(C(=O)Nc2cccc(C(=O)O)c2)cc1S(=O)(=O)N1CCOCC1 | 12600 nM (active) | –
COc1cccc(OC)c1C(=O)Nc1cccc(C(=O)Nc2cccc(C(=O)O)c2)c1 | – | 12.7% (inactive)
COc1ccc(-c2cccc(C(=O)Nc3cccc(C(=O)O)c3)c2)cc1 | 4490 nM (active) | –
COc1ccc(CC(=O)Nc2ccc(-c3nc4ccccc4s3)c(C)c2)cc1 | 14200 nM (active) | –
CCn1c(C)nc2cc(-c3nc4n(n3)Cc3ccccc3-4)ccc21 | 100 nM (active) | –
Oc1ccc(-c2nc3ccccc3s2)c(O)c1 | 11300 nM (active) | –
COc1cc(OC)cc(-c2nc3ccccc3s2)c1 | 3560 nM (active) | –
CCOc1ccc(C(=O)Nc2ccccc2C(=O)O)cc1 | 1130 nM (active) | –
CC(C)c1ccc(-c2nc3ccccc3s2)cc1 | 25.2 nM (active) | –
COc1ccc2nc(NC(=O)c3ccco3)sc2c1 | 100 nM (active) | –
Nc1ccc(-c2nc3ccc(N)cc3s2)cc1 | 283 nM (active) | –
c1ccc2sc(-c3ccc4c(c3)OCO4)nc2c1 | 225 nM (active) | –
O=C(O)c1cccc(NC(=O)c2ccc(Cl)c(S(=O)(=O)N3CCCCCC3)c2)c1 | 634 nM (active) | –
